Reference: PubChem BioAssay (Tox21)
Records with an inconclusive call do not appear. Active and inactive are the calls of the source. Unless noted, calls come from the whole dose curve; as a rule, active = well fitted curve in the direction sought with a large enough effect in the repeat runs; inconclusive = weak or mixed curves; inactive = no such curve, though single readings can be large; an effect the other way counts as inactive or inconclusive.

How the values were obtained:
[1] = qHTS assay for identifying genotoxic compounds that show differential cytotoxicity against isogenic chicken DT40 cell lines with known DNA damage response pathways - wild type cell line (AID 743012); note: nearly all actives have a fitted effect of over 60% in size
How it was run: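 Wild type DT40, 300 cells/well, ~0.5 h settle at 37 C/5% CO2; compounds in DMSO added by pintool; 40 h at 37 C/5% CO2; CellTiter-Glo, 30 min RT; luminescence.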

[2] = qHTS assay for identifying genotoxic compounds that show differential cytotoxicity against isogenic chicken DT40 cell lines with known DNA damage response pathways - Rev3 mutant cell line (AID 743014); note: nearly all actives have a fitted effect of over 55% in size
[3] = qHTS assay for identifying genotoxic compounds that show differential cytotoxicity against isogenic chicken DT40 cell lines with known DNA damage response pathways - Rad54/Ku70 mutant cell line (AID 743015); note: nearly all actives have a fitted effect of over 60% in size
[4] = qHTS assay to identify small molecule antagonists of the androgen receptor (AR) signaling pathway - cell viability counter screen (AID 743033; note: nearly all actives have a fitted effect of over 45% in size)
[5] = biological target: Androgen receptor (Homo sapiens) (UniProt P10275); assay: qHTS assay to identify small molecule antagonists of the androgen receptor (AR) signaling pathway (AID 743035; active = well fitted inhibition curve with a large enough effect in the signal ratio in the repeat runs, not every such curve was filed as active; the % refers to the signal ratio)
How it was run: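 Fluorescence from a beta-lactamase FRET substrate (LiveBLAzer B/G, 2 h, room temperature) measured inhibition of R1881-stimulated signaling in GeneBLAzer AR-UAS-bla HEK293 cells exposed to compound for 16 h at 37C.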

[6] = biological target: Androgen receptor (Homo sapiens) (UniProt P10275); assay: qHTS assay to identify small molecule agonists of the androgen receptor (AR) signaling pathway (AID 743036; active = well fitted activation curve with a large enough effect in the signal ratio in the repeat runs, with a control signal flat, not every such curve was filed as active; the % refers to the signal ratio)
How it was run: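 Beta-lactamase under UAS control, stably integrated in HEK293 GripTite cells, reports receptor activation. After 16 h compound treatment, cells received FRET substrate for 2 h at room temperature before fluorescence reading.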

[7] = biological target: Androgen receptor (Homo sapiens) (UniProt P10275); assay: qHTS assay to identify small molecule agonists of the androgen receptor (AR) signaling pathway using the MDA cell line (AID 743040; note: nearly all actives have a fitted effect of over 20% in size)
How it was run: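 After a 5 h incubation at 37C and 0% CO2, MDA-kb2 reporter cells were dosed with compounds in DMSO and kept 16 h under the same conditions. Luciferase activity was then read as luminescence with ONE-Glo.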

[8] = qHTS assay to identify small molecule antagonists of the androgen receptor (AR) signaling pathway using the MDA cell line - cell viability counter screen (AID 743041; note: nearly all actives have a fitted effect of over 45% in size)
How it was run: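 R1881-driven MDA-kb2 AR-luc cells, 3,000/well, were dosed with library compounds for 16 h; cell health came from CellTiter-Fluor fluorescence in the reporter wells.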

[9] = biological target: Androgen receptor (Homo sapiens) (UniProt P10275); assay: qHTS assay to identify small molecule antagonists of the androgen receptor (AR) signaling pathway using the MDA cell line (AID 743042; note: nearly all actives have a fitted effect of over 55% in size)
How it was run: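 Antagonist mode: compounds plus R1881 agonist added to MDA-kb2 AR-luc cells, incubated 16 h at 37C. Luciferase reporter luminescence quantified, with multiplexed CellTiter-Fluor readout for cell viability.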

[10] = qHTS assay to identify small molecule antagonists of the thyroid receptor (TR) signaling pathway - cell viability counter screen (AID 743064); note: nearly all actives have a fitted effect of over 50% in size
How it was run: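 Compounds were tested on GH3.TRE-Luc cells in the presence of T3 at 1 nM final. Following 23.5 h at 37 °C, cell viability was quantified by CellTiter-Fluor.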

[11] = qHTS assay to identify small molecule antagonists of the thyroid receptor (TR) signaling pathway (AID 743065); note: series mostly up to about 70 µM; nearly all actives have a fitted effect of over 55% in size
How it was run: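 Antagonism measured as loss of luciferase signal in GH3 cells stably carrying a TRE-luciferase reporter, co-treated with compound and T3 (1 nM final) for 23.5 h at 37 C. Viability was read in the same well by CellTiter-Fluor.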

[12] = system: thyroid hormone receptor (rat, GH3 cells); assay: qHTS assay to identify small molecule agonists of the thyroid receptor (TR) signaling pathway (AID 743066; calls by dose curve)
[13] = qHTS assay to identify small molecule antagonists of the estrogen receptor alpha (ER-alpha) signaling pathway - cell viability counter screen (AID 743074; calls by dose curve;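 note: HEK293 cells carrying ER-alpha-UAS-bla reporter stimulated with 17beta-estradiol; nearly all actives have a fitted effect of over 45% in size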)
[14] = qHTS assay to identify small molecule antagonists of the estrogen receptor alpha (ER-alpha) signaling pathway using the BG1 cell line - cell viability counter screen (AID 743081);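 note: compound given together with 17beta-estradiol as the ER stimulus; series mostly up to about 70 µM; nearly all actives have a fitted effect of over 45% in size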
Aromatase (Homo sapiens) = Aromatase (Homo sapiens) (UniProt P11511); assay: qHTS assay to identify aromatase inhibitors (AID 743083); note: series mostly up to about 70 µM; nearly all actives have a fitted effect of over 55% in size
[15] = biological target: Estrogen receptor (Homo sapiens) (UniProt P03372); assay: qHTS assay to identify small molecule antagonists of the estrogen receptor alpha (ER-alpha) signaling pathway (AID 743069; active = well fitted curve in the direction sought with a large enough effect in the signal ratio in the repeat runs, not every such curve was filed as active; the % refers to the signal ratio)
How it was run: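 Compound effects are measured against 17beta-estradiol stimulation in HEK293 cells with a UAS-controlled beta-lactamase reporter for ER-alpha. Exposure lasts 18 hr at 37C; LiveBLAzer B/G FRET substrate follows for 2 hr at room temperature.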

[16] = biological target: Estrogen receptor (Homo sapiens) (UniProt P03372); assay: qHTS assay to identify small molecule agonists of the estrogen receptor alpha (ER-alpha) signaling pathway (AID 743075; calls by dose curve)
[17] = biological target: Estrogen receptor (Homo sapiens) (UniProt P03372); assay: qHTS assay to identify small molecule agonists of the estrogen receptor alpha (ER-alpha) signaling pathway using the BG1 cell line (AID 743079); note: nearly all actives have a fitted effect of over 20% in size
[18] = qHTS assay to identify small molecule antagonists of the estrogen receptor alpha (ER-alpha) signaling pathway using the BG1 cell line (AID 743080; calls by dose curve;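 note: BG1 cells stimulated with 17beta-estradiol alongside compound; series mostly up to about 70 µM; nearly all actives have a fitted effect of over 25% in size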)
How it was run: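 Luciferase inhibition measured with ONE-Glo after 30 min at RT in BG1Luc4E2 cells given test compounds and 17beta-estradiol for 21.5 h at 37 C; CellTiter-Fluor viability read in the same wells beforehand.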

[19] = qHTS assay to identify small molecule antagonists of the glucocorticoid receptor (GR) signaling pathway - cell viability counter screen (AID 720693); note: nearly all actives have a fitted effect of over 55% in size
% is set by controls: 0 for no effect and ±100 for the full control effect.

Chain of Androgen receptor (Homo sapiens) (P10275 whole entry, looked up): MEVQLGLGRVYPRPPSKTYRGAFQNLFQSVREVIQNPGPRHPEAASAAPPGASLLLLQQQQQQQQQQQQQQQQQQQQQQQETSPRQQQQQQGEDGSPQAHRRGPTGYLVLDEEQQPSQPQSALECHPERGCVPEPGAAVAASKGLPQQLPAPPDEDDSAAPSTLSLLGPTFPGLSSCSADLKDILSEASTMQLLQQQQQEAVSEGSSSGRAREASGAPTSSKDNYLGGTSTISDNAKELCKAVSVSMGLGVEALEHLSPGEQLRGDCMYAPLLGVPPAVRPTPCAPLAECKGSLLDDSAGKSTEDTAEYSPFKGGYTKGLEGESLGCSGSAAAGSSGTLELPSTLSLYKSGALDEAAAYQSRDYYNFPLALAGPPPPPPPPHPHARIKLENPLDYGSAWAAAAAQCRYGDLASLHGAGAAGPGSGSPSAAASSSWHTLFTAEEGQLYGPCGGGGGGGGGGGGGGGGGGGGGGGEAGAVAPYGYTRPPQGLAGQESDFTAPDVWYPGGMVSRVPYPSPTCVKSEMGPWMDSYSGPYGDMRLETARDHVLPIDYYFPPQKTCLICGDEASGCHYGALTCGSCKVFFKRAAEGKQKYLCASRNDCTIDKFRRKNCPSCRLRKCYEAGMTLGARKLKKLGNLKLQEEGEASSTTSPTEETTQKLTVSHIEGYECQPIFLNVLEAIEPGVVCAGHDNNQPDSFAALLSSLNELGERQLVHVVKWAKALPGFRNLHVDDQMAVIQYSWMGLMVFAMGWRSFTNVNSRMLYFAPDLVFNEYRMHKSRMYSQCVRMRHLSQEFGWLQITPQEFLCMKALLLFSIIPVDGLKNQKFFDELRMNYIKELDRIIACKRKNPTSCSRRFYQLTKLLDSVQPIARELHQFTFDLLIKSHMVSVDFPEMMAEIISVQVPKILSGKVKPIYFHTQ
Chain of Aromatase (Homo sapiens) (P11511 whole entry, looked up): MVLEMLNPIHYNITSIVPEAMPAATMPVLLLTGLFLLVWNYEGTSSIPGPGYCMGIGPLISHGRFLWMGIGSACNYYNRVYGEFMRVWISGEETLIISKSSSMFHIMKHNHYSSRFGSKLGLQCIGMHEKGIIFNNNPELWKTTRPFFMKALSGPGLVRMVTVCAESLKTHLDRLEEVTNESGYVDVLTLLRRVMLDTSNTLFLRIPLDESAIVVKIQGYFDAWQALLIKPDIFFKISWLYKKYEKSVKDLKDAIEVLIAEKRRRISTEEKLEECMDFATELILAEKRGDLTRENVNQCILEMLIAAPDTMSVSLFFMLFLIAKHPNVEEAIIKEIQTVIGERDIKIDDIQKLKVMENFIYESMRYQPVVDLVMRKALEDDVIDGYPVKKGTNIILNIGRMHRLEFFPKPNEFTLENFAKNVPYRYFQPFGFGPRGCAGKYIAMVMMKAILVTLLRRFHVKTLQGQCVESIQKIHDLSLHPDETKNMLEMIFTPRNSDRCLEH
Chain of Estrogen receptor (Homo sapiens) (P03372 whole entry, looked up): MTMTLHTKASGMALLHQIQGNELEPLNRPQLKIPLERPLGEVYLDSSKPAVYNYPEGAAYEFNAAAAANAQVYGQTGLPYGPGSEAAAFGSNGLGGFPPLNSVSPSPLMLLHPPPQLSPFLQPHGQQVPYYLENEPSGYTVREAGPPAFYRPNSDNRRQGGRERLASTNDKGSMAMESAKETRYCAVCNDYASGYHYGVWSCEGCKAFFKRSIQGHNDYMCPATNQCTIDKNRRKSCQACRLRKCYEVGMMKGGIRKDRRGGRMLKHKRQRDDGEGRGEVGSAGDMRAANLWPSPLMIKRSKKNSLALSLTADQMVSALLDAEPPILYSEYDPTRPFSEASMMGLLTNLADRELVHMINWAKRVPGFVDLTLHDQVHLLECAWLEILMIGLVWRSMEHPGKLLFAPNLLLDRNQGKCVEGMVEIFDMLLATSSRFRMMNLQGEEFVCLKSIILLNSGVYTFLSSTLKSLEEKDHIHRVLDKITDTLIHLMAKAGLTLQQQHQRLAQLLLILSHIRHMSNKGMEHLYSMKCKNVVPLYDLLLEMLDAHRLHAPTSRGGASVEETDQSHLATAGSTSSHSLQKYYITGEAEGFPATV

CCCCCCCCCCCCCCCCI
inactive: Potency [1] | Potency [2] | Potency [3] | outcome [4] | Potency [5] | outcome [6] | outcome [7] | outcome [8] | outcome [9] | Potency [10] | Potency [11] | Potency [12] | Potency [13] | outcome [14] | outcome (Aromatase (Homo sapiens))

COc1cccc2sc(N)nc12
inactive: Potency [1] | Potency [2] | Potency [3] | outcome [4] | outcome [8] | outcome [9] | Potency [10] | Potency [12] | Potency [15] | Potency [13] | Potency [16] | Potency [17] | outcome [18] | outcome [14] | outcome (Aromatase (Homo sapiens))

Cc1nc([N+](=O)[O-])cn1-c1ccc([N+](=O)[O-])cc1
inactive: Potency [1] | Potency [2] | Potency [3] | outcome [4] | outcome [8] | Potency [10] | Potency [11] | Potency [12] | Potency [15] | Potency [13] | Potency [16] | Potency [17] | outcome [18] | outcome [14] | outcome (Aromatase (Homo sapiens))

O=C(O)c1c(Cl)ccc(Cl)c1Cl
inactive: Potency [19] | Potency [2] | outcome [4] | outcome [8] | Potency [10] | Potency [11] | Potency [15] | Potency [13] | Potency [16] | Potency [17] | outcome [18] | outcome [14] | outcome (Aromatase (Homo sapiens))

CN(C)CCCNCCC#N
inactive: Potency [1] | Potency [2] | Potency [3] | outcome [4] | outcome [8] | Potency [10] | Potency [11] | Potency [12] | Potency [13] | outcome [14] | outcome (Aromatase (Homo sapiens))

CC(C)(C)c1ccc(C=O)cc1
inactive: Potency [1] | Potency [2] | Potency [3] | outcome [4] | outcome [8] | Potency [10] | Potency [11] | Potency [12] | Potency [15] | Potency [13] | Potency [16] | Potency [17] | outcome [18] | outcome [14] | outcome (Aromatase (Homo sapiens))

Cc1cccc(C(=O)O)c1[N+](=O)[O-]
inactive: Potency [1] | Potency [2] | Potency [3] | outcome [4] | outcome [8] | Potency [10] | Potency [11] | Potency [12] | Potency [15] | Potency [13] | Potency [16] | Potency [17] | outcome [18] | outcome [14] | outcome (Aromatase (Homo sapiens))

CCCCCCCCCCCCC1CO1 (stereo not drawn)
inactive: Potency [19] | outcome [4] | outcome [8] | Potency [10] | Potency [11] | Potency [12] | Potency [15] | Potency [13] | Potency [16] | Potency [17] | outcome [18] | outcome [14] | outcome (Aromatase (Homo sapiens))

C[CH2][Ge]([Cl])([CH2]C)[CH2]C
inactive: Potency [19] | Potency [2] | Potency [3] | outcome [4] | outcome [8] | Potency [11] | Potency [12] | outcome [14] | outcome (Aromatase (Homo sapiens))

CCN(Cc1cccc(S(=O)(=O)O)c1)c1ccccc1
inactive: Potency [19] | Potency [3] | outcome [4] | outcome [8] | Potency [10] | Potency [12] | Potency [15] | Potency [13] | Potency [16] | Potency [17] | outcome [18] | outcome [14] | outcome (Aromatase (Homo sapiens))

NC(=O)C1(N2CCCCC2)CCN(CCCC(=O)c2ccc(F)cc2)CC1
inactive: Potency [19] | outcome [4] | outcome [8] | Potency [10] | Potency [12] | Potency [15] | Potency [13] | Potency [16] | Potency [17] | outcome [18] | outcome [14] | outcome (Aromatase (Homo sapiens))

Nc1ccc(/C=C/c2ccc(N)cc2S(=O)(=O)O)c(S(=O)(=O)O)c1
inactive: Potency [19] | outcome [4] | Potency [10] | Potency [11] | Potency [12] | Potency [15] | Potency [13] | Potency [16] | Potency [17] | outcome [18] | outcome [14] | outcome (Aromatase (Homo sapiens))

CC(=O)OCC(=O)[C@@]1(O)[C@H](OC(C)=O)C[C@H]2[C@@H]3CCC4=CC(=O)C=C[C@]4(C)[C@@]3(F)[C@@H](O)C[C@@]21C
inactive: Potency [19] | outcome [4] | outcome [8] | Potency [10] | Potency [11] | Potency [12] | Potency [13] | Potency [16] | outcome [14] | outcome (Aromatase (Homo sapiens))

CCC(C)(CCC(C)C)C(=O)[O-].CCC(C)(CCC(C)C)C(=O)[O-].[Zn+2] (stereo not drawn)
inactive: Potency [19] | Potency [2] | Potency [3] | outcome [4] | outcome [8] | Potency [10] | Potency [11] | Potency [12] | Potency [13] | outcome [14]

C=CCOC(=O)c1ccc(C(=O)OCC=C)c(C(=O)OCC=C)c1
inactive: Potency [19] | outcome [4] | outcome [8] | Potency [10] | Potency [11] | Potency [12] | Potency [15] | Potency [16] | Potency [17] | outcome [18] | outcome [14] | outcome (Aromatase (Homo sapiens))

COC(/C=C(\C)CCC=C(C)C)OC
inactive: Potency [19] | Potency [2] | Potency [3] | outcome [4] | Potency [10] | Potency [12] | Potency [15] | Potency [13] | Potency [16] | Potency [17] | outcome [18] | outcome [14] | outcome (Aromatase (Homo sapiens))

C=C[Si](C)(C)O[Si](C)(C)C=C
inactive: Potency [19] | Potency [2] | outcome [4] | Potency [10] | Potency [11] | Potency [12] | Potency [15] | Potency [13] | Potency [16] | Potency [17] | outcome [18] | outcome [14] | outcome (Aromatase (Homo sapiens))

C=CCCCCCCCCCCC
inactive: viability change, negative = cytotoxic [19] 4.18% [at 7.04 µM] | activity, negative = cytotoxicity [2] 4.5% [at 8.53 µM] | activity change, negative = cytotoxicity [4] -0.32% [at 7.04 µM] | activity change, negative = inhibition [5] -3.92% [at 7.04 µM] | activation [6] -0.154% [at 6.9 µM] | activity change [7] 4.86% [at 8.47 µM] | viability change, negative = cytotoxic [8] -1.53% [at 8.47 µM] | activity change, negative = inhibition [9] 17.6% [at 8.47 µM] | activity change, negative = cytotoxic [10] -6.91% [at 8.44 µM] | activity, negative = inhibition [11] 8.56% [at 8.44 µM] | activation [12] -1.31% [at 8.08 µM] | activity, negative = inhibition [15] -5.51% [at 6.71 µM] | activation [16] -3.33% [at 6.71 µM] | activation [17] -5.04% [at 8.47 µM] | activity change, negative = inhibition [18] -1.81% [at 8.47 µM] | activity change, negative = cytotoxicity [14] 2.93% [at 8.47 µM] | activity, negative = inhibition (Aromatase (Homo sapiens)) 6.54% [at 8.47 µM]
